From PubChem
The list is not random: actives were taken first. Their share in the collection is about 2.6%.
LGR2 inh = inhibitors of bursicon-induced LGR2 CRE-luciferase signal, primary screen, cell-based, HEK293, CRE-luciferase reporter, bursicon stimulation; Drosophila bursicon receptor LGR2 (rickets); bursicon-stimulated, 4 h; inhibition, % at 9.99 µM; 380,000 tested, 0.35% active;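 active = drop in luminescence signal, shown as inhibition above about 50% in the replicate tests, limit read from the data, passing the limit was not always enough; inconclusive = probably only some replicates passing the limit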;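 note: agonist challenge used bursicon conditioned medium at about half maximal strength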
EWS-Fli block = EWS/Fli-driven NR0B1 reporter inhibitors, primary screen, A673 cells, NR0B1 luciferase, luminescence, MLPCN library; inhibition, % at 12.6 µM; AID 651661, 2012; viability-normalised; 350,000 tested, 0.67% active;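 active = mean inhibition of at least 50% after viability correction, with every replicate also passing that limit; inconclusive = mean reaches 50% but only one of two replicates passes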;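 note: firefly luciferase signal divided by Alamar Blue viability fluorescence both relative to DMSO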
TROY signal inh = inhibitors of TROY-driven NF-kB signaling, primary screen, Q293 LMP1-TROYcd cells, NF-kB luciferase, uHTS | Q293 LMP1-TROYcd NF-kB luciferase reporter, 4 h | inhibition, % at 10 µM | 360,000 tested, 0.98% active;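 active = compounds whose plate-normalised and pattern-corrected inhibition of the luciferase reporter signal at the single screening dose is 50% or more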
KKLEB tox = cytotoxicity in KKLEB CF airway cells, primary screen, cytotoxicity control for CF NF-kB inhibitor project, cell-based, uHTS, fluorescence assay plates. 360,000 tested, 0.36% active. KKLEB CF airway cells viability, ATPlite luminescence, overnight; stronger effect = lower value; cells stimulated with P. aeruginosa culture filtrate. activity change (cytotoxicity), % at 5 µM. AID 602141, 2011;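 active = corrected activity change at or below -50% at 5 µM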
TWEAK-Fn14 inh = inhibitors of TWEAK-Fn14 signaling, primary screen, luciferase reporter cells, uHTS. 360,000 tested, 2% active. TWEAK-stimulated Fn14 reporter cells, luciferase luminescence, 8 h. inhibition, % at 10 µM. AID 1159606, 2016; in the data active = inhibition above about 50%
CF NFkB inh = inhibitors of PAF-induced NF-kB signaling, primary screen, cell-based, GFP fluorescence, uHTS. 360,000 tested, 0.86% active. inhibition, % at 5 µM. AID 588850, 2011. KKLEB NF-kB-GFP reporter, GFP fluorescence overnight;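 active = at least 50% inhibition at 5 µM, scaled per plate between neutral and stimulator controls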;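 note: PAF is a Pseudomonas aeruginosa culture filtrate used as stimulus; plate controls were PAF-stimulated DMSO wells for no effect and unstimulated DMSO wells for full effect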
Active calls of the source: *; ? = inconclusive; . = not tested or not shown.

SMILES | LGR2 inh | EWS-Fli block | TROY signal inh | KKLEB tox | TWEAK-Fn14 inh | CF NFkB inh
CCn1c2ccccc2c2cc(NC(=O)c3coc(=O)c(Br)c3)ccc21 | . | 41.3 | -28.7 | -6.7 | 73.9* | -6.9
Oc1ccc(N=Nc2ccc3c(c2)OCCO3)c2ncccc12 | -18.7 | 21.3 | 59.9* | -3.2 | 82.5* | -22.4
COc1ccc(CC(=O)Nc2nc(-c3cc(OC)ccc3OC)cs2)cc1 | -4.0 | -12.7 | 19.8 | 5.7 | 64.8* | -9.3
C[C@H]1CN([C@@H](C)CO)C(=O)c2cccc(NC(=O)Nc3ccc(C(F)(F)F)cc3)c2O[C@H]1CN(C)S(=O)(=O)c1ccc(F)cc1 | -4.0 | -16.3 | . | . | . | .
Cc1c(/C=N/NC(=O)c2ccccc2O)c2ccccn2c1C(=O)c1ccc(F)cc1 | ? | -2.2 | 51.4* | -3.3 | 65.8* | 5.5
COc1ccc(Nc2ncnc3ccc(Br)cc23)cc1OC | . | . | 6.7 | -11.4 | 5.8 | 47.6
O=[N+]([O-])c1ccc(N/N=C/c2cccc(O)c2)cc1 | -125.3 | -128.0 | 51.3* | 1.7 | -69.3 | -41.4
C[C@@H]1CN([C@H](C)CO)S(=O)(=O)c2ccc(-c3ccncc3)cc2O[C@@H]1CN(C)C(=O)c1cccc(F)c1 | 4.3 | -1.9 | . | . | . | .
Fc1ccc(-c2nnc(CN3CCC(c4nc5ccccc5s4)CC3)o2)cc1 | . | . | 23.1 | 7.9 | 52.6* | -19.1
CCC(=O)N(C)C[C@@H]1Oc2ncc(C#CCc3ccccc3)cc2C(=O)N([C@@H](C)CO)C[C@@H]1C | -2.0 | -5.5 | . | . | . | .
COc1ccc(-c2nc(NC(=O)C3CC(=O)N(c4ccc5c(c4)OCCO5)C3)sc2C)cc1 (stereo not given) | -19.6 | 46.9 | 47.6 | -7.9 | 82.2* | 28.0
COc1ccc(C(=O)/C=C/C(=O)N(CC(=O)NC2CCCCC2)Cc2ccccc2)c(O)c1 | 100.0* | 82.6* | 3.0 | -34.5 | 42.7 | 70.9*
Cc1nnc(NC(=O)CSc2cn(CCNC(=O)c3ccccc3)c3ccccc23)s1 | 17.2 | -15.3 | 20.4 | 11.5 | 25.0 | -8.0
N#Cc1ccc(NC(=O)CSc2cn[nH]n2)cc1 | 7.8 | -5.5 | -2.6 | 3.4 | 90.4* | -6.5
CC(C)c1nnc(NC(=O)c2nc(S(=O)(=O)Cc3ccccc3F)ncc2Cl)s1 | -16.2 | 61.0* | . | . | . | .
COc1ccc(OC)c2nc3c(C(=O)NCCN(C)C)cccc3nc12 | 27.1 | 44.8 | -1.7 | 10.7 | -23.0 | -222.5
COc1ccccc1C1CC(c2cccs2)=Nc2ccccc2S1 (stereo not given) | . | . | -15.4 | -19.3 | -6.8 | -10.8
Cc1ccc(NC(=O)c2cc(C)n(-c3ccccc3)c2C)cc1 | . | 68.6* | 89.4* | -73.0* | 96.6* | -6.4
COc1ccc(-c2cc(=O)c3c(O)cc(O)cc3o2)cc1 | 19.0 | -82.6 | 39.0 | -7.1 | 35.2 | 67.5*
O=C(Nc1nc(-c2ccc3c(c2)OCCO3)cs1)c1ccco1 | -98.5 | . | 11.4 | 1.1 | 26.4 | -5.8
CC12CCC(C)(c3nc4ccccc4nc31)C2(C)C | . | 15.1 | 11.3 | 4.4 | 6.4 | -20.5
CCOc1ccc2nc(NC(=O)c3cccc(N4C(=O)CCC4=O)c3)sc2c1 | 0.6 | -1.5 | -33.6 | -13.1 | 11.6 | -23.0
Cc1nnc(NC(=O)c2nc(S(=O)(=O)Cc3ccccc3C)ncc2Cl)s1 | -39.4 | . | 28.1 | -92.3* | 102.3* | 98.8*
O=C(C1CCCC1)N1[C@@H]2CN(S(=O)(=O)c3ccc(F)cc3)c3ccccc3[C@@H]2[C@@H]1CO | 5.0 | -4.1 | . | . | . | .
COc1ccc(-c2ccc3c(c2)O[C@@H](CN(C)CC2CCOCC2)[C@@H](C)CN([C@H](C)CO)S3(=O)=O)cc1 | 32.7 | -5.1 | . | . | . | .
SMILES | LGR2 inh | EWS-Fli block | TROY signal inh | KKLEB tox | TWEAK-Fn14 inh | CF NFkB inh
C[C@H](CO)N1C[C@H](C)[C@H](CN(C)Cc2ccncc2)Oc2ncc(C#Cc3ccccn3)cc2C1=O | -9.7 | -1.6 | . | . | . | .
Cc1nc(-c2coc3cc(OCC(=O)O)ccc3c2=O)cs1 | . | . | -19.5 | 6.6 | 16.0 | 6.8
O=C(CCNC(=O)c1ccccc1Cl)Nc1nc(-c2ccc3ccccc3c2)cs1 | 24.6 | 6.5 | 34.1 | -15.4 | 53.3* | -14.0
Oc1ccc(-c2nc3c4c(ncn3n2)-c2ccccc2CC42CCCC2)cc1 | -0.1 | . | 30.3 | 1.6 | 77.1* | -22.3
Cc1ccc(/C=C/C(=O)c2ccccc(=O)c2O)c(C)c1 | 1.6 | . | 72.8* | 1.1 | 87.4* | -28.7
C[C@H](CO)N1C[C@H](C)[C@H](CN(C)S(=O)(=O)c2ccc(Cl)cc2)Oc2c(NS(=O)(=O)c3ccc(Cl)cc3)cccc2C1=O | 4.7 | 1.4 | . | . | . | .
CCOC(=O)c1ccc(NC(=O)c2nc[nH]c2C(=O)NCCNC(=O)c2[nH]cnc2C(=O)Nc2ccc(C(=O)OCC)cc2)cc1 | -0.8 | 59.7* | 3.4 | -50.1* | 6.4 | 76.4*
C=CCC[C@@H](Cc1ccc(F)cc1)C(=O)OC[C@@H](NC(=O)[C@H](CC=C)CC(=O)N(CCO)Cc1ccccc1)c1ccccc1 | 42.6 | 4.3 | 13.4 | -4.1 | 56.4* | 17.5
C[C@@H]1CN([C@@H](C)CO)S(=O)(=O)c2ccc(-c3ccccc3)cc2O[C@@H]1CN(C)Cc1ccccn1 | 1.1 | -0.9 | . | . | . | .
Cc1ccc2c(c1)Oc1ccc([N+](=O)[O-])cc1C(=O)N2 | . | 13.7 | 9.3 | -18.5 | 0.2 | 14.1
COc1cccc2c1C(CO)N1C(C#N)C3CC(C(=O)O)C(C1C2)N3C (stereo not given) | 91.9* | 23.5 | 51.4* | -52.2* | 101.7* | 96.5*
Brc1ccccc1/C=N/Nc1ccc2ccccc2n1 | -44.9 | -15.2 | -23.5 | 0.0 | -1.6 | -2.2
COc1ccc(C2=NN(C(=O)COC(=O)c3ccc(S(C)(=O)=O)c([N+](=O)[O-])c3)C(c3ccco3)C2)cc1 (stereo not given) | -35.2 | 5.9 | 15.8 | -79.5* | 68.9* | 84.1*
COc1ccccc1N1CCN(c2ccc(-c3ccccc3)nn2)CC1 | . | . | 65.7* | -47.6 | 70.8* | 13.6
COc1ccc2nc(NC(=O)CN3CCN(C)CC3)sc2c1 | . | . | 54.3* | 0.0 | -6.4 | -5.6
CN(C)CC(=O)N1[C@H](C#N)[C@H](c2ccc(-c3cccc(C(=O)N(C)C)c3)cc2)[C@H]1CO | -0.4 | -2.2 | . | . | . | .
